Source: the supplement of paper PMC13094657
Structures can show the parent of a compound that is named as a salt. ± gives the standard deviation of the averaged measurements.

test system: MDA-MB-231; experiment: kynurenine production, fold change vs DMSO IFNg/TNF control; higher = more kynurenine produced (less inhibition); conditions: pre-treatment time: 18 h then 24 h IFNg/TNF
Outline: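 Fold change over cytokine-stimulated vehicle wells on the same plate is the measure used for kynurenine production, averaged across duplicate plates in the first screening round. MDA-MB-231 cells, seeded 24 h beforehand at 7 × 10^4/well in 96-well plates, were pre-treated 18 h with each natural product in 0.1% DMSO and stimulated 24 h at 37°C with IFNγ (1 U/ml) and TNF (6.25 ng/ml). Supernatants were read at 492 nm following trichloroacetic acid and p-dimethylaminobenzaldehyde treatment, against 0–100 μM standards.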

Structure (SMILES)	kynurenine production
CC12CCC(CC1=O)C2(C)C (stereo not drawn) [(+)-Camphor] (compound dose: 10 uM)	0.98 ± 0.25
CC1(C)C2CC=C(C=O)C1C2 (single isomer, unassigned; (-)) [(-)-Myrtenal] (compound dose: 10 uM)	0.941 ± 0.084
C=C(C)C1CC=C(C)[C@@H](O)C1 (stereo partly specified) [Carveol] (compound dose: 10 uM)	0.801 ± 0.38
CC1(C)[C@@H](O)CC[C@]2(C)[C@H]3CC=C4[C@@H]5C[C@@]6(C)C[C@H](OC6=O)[C@]5(C)CC[C@@]4(C)[C@]3(C)CC[C@@H]12 [Wilforlide A] (compound dose: 2 uM)	0.834 ± 0.13
COc1ccc2c3c1O[C@H]1C[C@@H](O)C=C[C@@]31CCN(C)C2 [Galantamine hydrobromide] (compound dose: 10 uM)	0.792 ± 0.067
CCOC(=O)/C=C/c1ccccc1 [Ethyl cinnamate] (compound dose: 10 uM)	1.14 ± 0.11
C[C@H](CC(=O)C[C@@H](C)[C@H]1C[C@H](O)[C@@]2(C)C3=C(C(=O)C[C@]12C)[C@@]1(C)CCC(=O)C(C)(C)[C@@H]1C[C@@H]3O)C(=O)O [Ganoderic acid A] (compound dose: 10 uM)	0.857 ± 0.073
C[C@@H]1CC[C@]2(C(=O)O)CC[C@]3(C)C(=CCC4[C@@]5(C)CC[C@H](O[C@@H]6OC[C@H](O)[C@H](O)[C@H]6O)C(C)(C)C5CC[C@]43C)[C@@H]2[C@]1(C)O (stereo partly specified) [Ziyuglycoside II] (compound dose: 10 uM)	0.646 ± 0.0077
CCCCCCCCCC(=O)O[C@@H]1[C@@H](C)[C@@]2(O)[C@@H](C=C(COC(=O)Cc3ccc(O)c(OC)c3)C[C@]3(O)C(=O)C(C)=C[C@@H]23)[C@@H]2C(C)(C)[C@]12OC(=O)CCCCCCCCC [Phorbol 12,13-didecanoate 20-homovanillate] (compound dose: 10 uM)	0.74 ± 0.024
OCC1=C[C@@H](O)[C@@H]2C=CO[C@@H](O[C@@H]3O[C@H](CO)[C@@H](O)[C@H](O)[C@H]3O)[C@H]12 [Aucubin] (compound dose: 10 uM)	0.87 ± 0.041
CC(C)=CCC[C@H](C)CC=O [(S)-(-)-Citronellal] (compound dose: 10 uM)	1.14 ± 0.18
CC(CC(=O)C[C@@H](C)[C@H]1CC(=O)[C@@]2(C)C3=C(C(=O)[C@@H](O)[C@]12C)[C@@]1(C)CC[C@H](O)C(C)(C)[C@@H]1C[C@@H]3O)C(=O)O (stereo partly specified) [Ganoderic acid G] (compound dose: 10 uM)	0.973 ± 0.16
CC(C)=CCC/C(C)=C/CC/C(C)=C/CC/C=C(\C)CC/C=C(\C)CCC=C(C)C [Squalene] (compound dose: 10 uM)	0.887 ± 0.027
C=C1CC[C@@H]2[C@](C)(CO[C@@H]3O[C@H](CO)[C@@H](O)[C@H](O)[C@H]3O)CCC[C@@]2(C)[C@@H]1CCC1=CCOC1=O [Neoandrographolide] (compound dose: 10 uM)	0.893 ± 0.012
O[C@H]1[C@H]2c3cc4c(cc3CN3CC[C@H](C[C@@H]1O)[C@H]23)OCO4 [Dihydrolycorine] (compound dose: 10 uM)	0.723 ± 0.022
COc1cc2ccc(=O)oc2cc1O[C@@H]1O[C@H](CO)[C@@H](O)[C@H](O)[C@H]1O [Scopolin] (compound dose: 10 uM)	1.22 ± 0.16

Structure (SMILES)	kynurenine production
C[C@@H]1O[C@@H](O[C@H]2[C@H](O)[C@@H](O)[C@H](OC[C@H]3O[C@@H](OC(=O)[C@]45CCC(C)(C)C[C@H]4C4=CC[C@@H]6[C@@]7(C)CC[C@H](O[C@@H]8OC[C@H](O)[C@H](O)[C@H]8O)[C@@](C)(CO)[C@@H]7CC[C@@]6(C)[C@]4(C)CC5)[C@H](O)[C@@H](O)[C@@H]3O)O[C@@H]2CO)[C@H](O)[C@H](O)[C@H]1O [Cauloside D] (compound dose: 10 uM)	1.23 ± 0.19
COC(=O)[C@@]1(C)CC[C@]2(C(=O)O)CC[C@]3(C)C(=CC[C@@H]4[C@@]5(C)C[C@H](O)[C@H](O)[C@@](C)(CO)[C@@H]5CC[C@]43C)[C@@H]2C1 [Phytolaccagenin] (compound dose: 10 uM)	0.875 ± 0.095
CC(C)=CCC/C(C)=C/C=O [Citral] (compound dose: 10 uM)	0.864 ± 0.074
C[C@@]12C[C@H](c3ccoc3)O[C@@]13C[C@H](OC3=O)[C@H]1[C@H]2C[C@@H]2C[C@H]1C(=O)O2 [Diosbulbin B] (compound dose: 10 uM)	0.779 ± 0.13
CC12CCC(CC1)C(C)(C)O2 [1,8-cineole] (compound dose: 10 uM)	0.913 ± 0.074
C[C@H](CC[C@@H](O[C@@H]1O[C@H](CO[C@@H]2O[C@H](CO)[C@@H](O)[C@H](O)[C@H]2O)[C@@H](O)[C@H](O)[C@H]1O)C(C)(C)O)[C@H]1CC[C@@]2(C)[C@@H]3CC=C4[C@@H](CC[C@H](O[C@@H]5O[C@H](CO)[C@@H](O)[C@H](O)[C@H]5O)C4(C)C)[C@]3(C)[C@H](O)C[C@]12C [Mogroside III] (compound dose: 10 uM)	0.997 ± 0.13
CC1C(=O)OC2C(O)C34C5CC(C(C)(C)C)C36C(OC(=O)C6O)OC4(C(=O)O5)C12O (stereo unspecified) [Ginkgolide B] (compound dose: 10 uM)	1.18 ± 0.033
O=C(O)C1=CO[C@@H](O[C@@H]2O[C@H](CO)[C@@H](O)[C@H](O)[C@H]2O)[C@H]2[C@@H]1C=C[C@]2(O)CO [Monotropein] (compound dose: 10 uM)	0.846 ± 0.13
CC(=O)O[C@H]1CC(=O)OC(C)(C)[C@@H]2CC(=O)[C@]3(C)[C@H](CC[C@@]4(C)[C@@H](c5ccoc5)OC(=O)[C@H]5O[C@]543)[C@@]12C [Nomilin] (compound dose: 10 uM)	0.942 ± 0.087
CC1(C(=O)O)CCC2(C)CCC3(C)C(=CC(=O)C4C5(C)CCC(O)C(C)(C)C5CCC43C)C2C1 (stereo not drawn) [18β-Glycyrrhetinic acid] (compound dose: 10 uM)	1.09 ± 0.18
C=C1CC[C@@H]2[C@](C)(CO)[C@H](O)CC[C@@]2(C)[C@@H]1C/C=C1/C(=O)OC[C@H]1O [Andrographolide] (compound dose: 10 uM)	0.534 ± 0.15
C[C@H]1[C@H](C)CC[C@]2(C(=O)O)CC[C@]3(C)C(=CC[C@@H]4[C@@]5(C)CC[C@H](O)C(C)(C)[C@@H]5CC[C@]43C)[C@H]12 [3-Epiursolic Acid] (compound dose: 10 uM)	0.649 ± 0.08
CC1(C)CCCC2(C)C1CCC1(C)OCCC12 (stereo unspecified) [Ambroxide] (compound dose: 10 uM)	0.891 ± 0.13
CC1=CCC2CC1C2(C)C (stereo not drawn) [(-)-α-Pinene] (compound dose: 10 uM)	1.21 ± 0.14
CC1(C)CC[C@]2(C(=O)O[C@@H]3O[C@H](CO)[C@@H](O)[C@H](O)[C@H]3O)CC[C@]3(C)C(=CC[C@@H]4[C@@]5(C)CC[C@H](O[C@@H]6O[C@H](C(=O)O)[C@@H](O)[C@H](O)[C@H]6O[C@@H]6O[C@H](CO)[C@@H](O)[C@H](O)[C@H]6O)C(C)(C)[C@@H]5CC[C@]43C)[C@@H]2C1 [Ginsenoside Ro] (compound dose: 10 uM)	1.05 ± 0.091
